Results from PubChem BioAssay (Tox21).
Inconclusive results are not listed. The source made the active and inactive calls. Unless noted, calls come from the whole dose curve.

What was measured:
[1] = target: Thyrotropin receptor (Homo sapiens) (UniProt P16473); experiment: qHTS assay to identify small molecule agonists of the thyroid stimulating hormone receptor (TSHR) signaling pathway (AID 1224843); note: nearly all actives have a fitted effect of over 45% in size
Summary of the method: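 HEK293/TSHR, 800 cells/well; cpd 30 min RT; add cAMP-d2 + anti-cAMP-cryptate, 1 h RT; fluorescence read on plate reader. 15-pt titration, n=3.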

[2] = qHTS assay to identify small molecule agonists of the hypoxia (HIF-1) signaling pathway - cell viability counter screen (AID 1224844); note: nearly all actives have a fitted effect of over 50% in size
Summary of the method: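 Same wells as the HIF-1 reporter screen; ME-180 cells carrying HRE-bla, 17 hr treatment at 37C; CellTiter-Glo luminescence read after 30 min at room temperature.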

[3] = qHTS assay to identify small molecule agonists of H2AX (AID 1224845; active = well fitted activation curve with a large enough effect in the signal ratio in the repeat runs, not every such curve was filed as active; the % refers to the signal ratio)
Summary of the method: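 Wild-type CHO-K1 cells, plated overnight, exposed 3hr at 37C to 15 concentrations (0.76% DMSO final). Lysed, then HTRF anti-pH2AX (S139) cryptate and anti-H2AX-d2 antibodies, 24 hr room temperature; 665/620 nm emission read.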

[4] = qHTS assay to identify small molecule agonists of the hypoxia (HIF-1) signaling pathway (AID 1224846; active = well fitted activation curve with a large enough effect in the signal ratio in the repeat runs, not every such curve was filed as active; the % refers to the signal ratio)
Summary of the method: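 In ME-180 cells bearing an HRE-bla construct, 17 h treatment with DMSO-dissolved compounds at 37C was followed by CCF4-AM loading to quantify reporter induction.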

[5] = qHTS assay to identify small molecule agonists of H2AX - cell viability counter screen (AID 1224847); note: top concentration of the series differs between compounds; nearly all actives have a fitted effect of over 30% in size
Summary of the method: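 Wild-type CHO-K1 cells (10% FBS medium) were plated overnight at 37C, exposed to compounds at 15 concentrations for 3 hr at 37C (0.76% DMSO final), and viability was read as CellTiter-Glo luminescence after 30 min at room temperature.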

[6] = qHTS RealTime-Glo MT Cell Viability Assay in HepG2 cells - 24 hour (AID 1224867; active = well fitted cell-killing curve with a large enough effect in the repeat runs; note: nearly all actives have a fitted effect of over 50% in size)
Summary of the method: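 qHTS, HepG2, 600 cells/well, RealTime-Glo (NanoLuc + prosubstrate) added with cells; 5 h preincubation; DMSO compound addition; 37 C; luminescence at 0/8/16/24/32/40 h.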
% is set by controls: 0 for no effect and ±100 for the full control effect.

Sequence of Thyrotropin receptor (Homo sapiens) (P16473 whole entry, looked up): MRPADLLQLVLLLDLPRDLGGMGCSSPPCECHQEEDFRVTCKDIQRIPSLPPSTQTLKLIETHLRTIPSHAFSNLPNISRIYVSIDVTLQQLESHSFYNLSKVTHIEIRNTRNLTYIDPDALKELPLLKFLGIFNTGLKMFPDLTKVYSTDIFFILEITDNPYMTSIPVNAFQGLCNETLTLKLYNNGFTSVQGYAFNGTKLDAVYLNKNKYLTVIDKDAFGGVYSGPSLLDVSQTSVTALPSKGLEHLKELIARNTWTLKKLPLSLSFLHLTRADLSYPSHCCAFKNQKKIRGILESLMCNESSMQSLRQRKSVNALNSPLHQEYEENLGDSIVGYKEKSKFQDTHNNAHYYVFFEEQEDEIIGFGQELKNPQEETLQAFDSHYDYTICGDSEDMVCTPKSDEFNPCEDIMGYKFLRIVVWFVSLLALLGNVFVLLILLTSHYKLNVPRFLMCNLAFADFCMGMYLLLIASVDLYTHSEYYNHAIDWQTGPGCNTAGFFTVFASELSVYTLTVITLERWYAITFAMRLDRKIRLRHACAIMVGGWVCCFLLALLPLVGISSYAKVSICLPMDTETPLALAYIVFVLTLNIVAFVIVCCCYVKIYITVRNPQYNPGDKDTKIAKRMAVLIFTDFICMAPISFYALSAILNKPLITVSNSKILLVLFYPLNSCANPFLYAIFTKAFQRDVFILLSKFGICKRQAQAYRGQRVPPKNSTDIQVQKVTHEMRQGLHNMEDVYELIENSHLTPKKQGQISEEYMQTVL

Cc1nc2ccc(Cl)cc2[nH]1
inactive: Potency [1] | outcome [2] | outcome [3] | outcome [4] | outcome [5] | outcome [6]

Clc1cc(Cl)c(Cl)c(Cl)c1Cl
inactive: Potency [1] | outcome [2] | outcome [3] | outcome [4] | outcome [5] | outcome [6]

CCOCCOCCOC(C)=O
inactive: Potency [1] | outcome [2] | outcome [3] | outcome [4] | outcome [5] | outcome [6]

C=CC(=O)OCC[N+](C)(C)C
inactive: Potency [1] | outcome [2] | outcome [3] | outcome [4] | outcome [5] | outcome [6]

CC(C)=CCC/C(C)=C\C#N
inactive: Potency [1] | outcome [2] | outcome [3] | outcome [4] | outcome [5] | outcome [6]

N#CC1(N)CCCCC1
inactive: Potency [1] | outcome [2] | outcome [3] | outcome [4] | outcome [5] | outcome [6]

CCCC(=O)CC
inactive: Potency [1] | outcome [2] | outcome [3] | outcome [4] | outcome [5] | outcome [6]

CCN1CCN(C(=O)N[C@@H](C(=O)N[C@@H]2C(=O)N3C(C(=O)O)=C(CSc4nnnn4C)CS[C@H]23)c2ccc(O)cc2)C(=O)C1=O
inactive: Potency [1] | outcome [2] | outcome [3] | outcome [4] | outcome [5] | outcome [6]

CC(C)(O)CCCC1=CCC(C=O)CC1 (stereo unspecified)
inactive: Potency [1] | outcome [2] | outcome [3] | outcome [4] | outcome [5] | outcome [6]

CN(C)CCc1c[nH]c2ccc(CS(=O)(=O)N3CCCC3)cc12
inactive: Potency [1] | outcome [2] | outcome [3] | outcome [4] | outcome [5] | outcome [6]

CCN(CC)CC
inactive: Potency [1] | outcome [2] | outcome [3] | outcome [4] | outcome [5] | outcome [6]

C/C=C(\C)C=O
inactive: Potency [1] | outcome [2] | outcome [3] | outcome [4] | outcome [5] | outcome [6]

CCCCC(O)/C=C(C)/C=C/C=C/C(=O)N1CCCC1=O (stereo unspecified)
inactive: Potency [1] | outcome [2] | outcome [3] | outcome [4] | outcome [5] | outcome [6]

CCCCCCCOC(C)=O
inactive: Potency [1] | outcome [2] | outcome [3] | outcome [4] | outcome [5] | outcome [6]

CNC(C)=O
inactive: Potency [1] | outcome [2] | outcome [3] | outcome [4] | outcome [5] | outcome [6]

CCCCCCCCCCCCCC(=O)OCC
inactive: Potency [1] | outcome [2] | outcome [3] | outcome [4] | outcome [5] | outcome [6]

CC(O)CCCCn1c(=O)c2c(ncn2C)n(C)c1=O (stereo unspecified)
inactive: Potency [1] | outcome [2] | outcome [3] | outcome [4] | outcome [5] | outcome [6]

CC(C)C(=O)Nc1cccc(C2CN3CCSC3=N2)c1 (stereo unspecified)
inactive: Potency [1] | outcome [2] | outcome [3] | outcome [4] | outcome [5] | outcome [6]

CCCCCCCCC1CO1 (stereo unspecified)
inactive: Potency [1] | outcome [2] | outcome [3] | outcome [4] | outcome [5] | outcome [6]

Cc1cc(N)no1
inactive: Potency [1] | outcome [2] | outcome [3] | outcome [4] | outcome [5] | outcome [6]

CCC(=O)OCCOc1ccccc1
inactive: Potency [1] | outcome [2] | outcome [3] | outcome [4] | outcome [5] | outcome [6]

CCCCCCCCCCCCCCCC(=O)OC
inactive: activation [1] -0.158% [at 19 µM] | activity change, negative = cytotoxicity [2] 9.89% [at 15.8 µM] | activation (H2AX phosphorylation) [3] 4.71% [at 31.6 µM] | activation [4] 0.217% [at 15.8 µM] | activity change, negative = cytotoxicity [5] -4.52% [at 31.6 µM] | activity change, negative = cytotoxicity [6] -0.801% [at 15.8 µM]

O=C1CC2(CCCC2)CC(=O)N1CCNCC1COc2ccccc2O1 (stereo unspecified)
inactive: Potency [1] | outcome [2] | outcome [3] | outcome [4] | outcome [5] | outcome [6]

COc1cc(S(N)(=O)=O)cc(C(=O)O)c1OC
inactive: Potency [1] | outcome [2] | outcome [3] | outcome [4] | outcome [5] | outcome [6]

CCCCCCCCS(=O)(=O)O
inactive: Potency [1] | outcome [2] | outcome [3] | outcome [4] | outcome [5] | outcome [6]

O=C(CCBr)N1CCN(C(=O)CCBr)CC1
inactive: Potency [1] | outcome [2] | outcome [3] | outcome [4] | outcome [5] | outcome [6]

CC(C)(C)OC=O
inactive: Potency [1] | outcome [2] | outcome [3] | outcome [4] | outcome [5] | outcome [6]

C[C@@H]1NC(=O)[C@@H](N)CNC(=O)[C@H](C2CCNC(N)=N2)NC(=O)/C(=C/NC(N)=O)NC(=O)[C@H](CNC(=O)C[C@@H](N)CCCN)NC1=O (stereo partly specified)
inactive: activation [1] -10.7% [at 0.349 µM] | activity change, negative = cytotoxicity [2] 3.53% [at 0.29 µM] | activation (H2AX phosphorylation) [3] -2.47% [at 0.582 µM] | activation [4] -0.509% [at 0.291 µM] | activity change, negative = cytotoxicity [5] 1.7% [at 0.582 µM] | activity change, negative = cytotoxicity [6] 4.49% [at 0.29 µM]

CC(=O)OC1CCC(C(C)(C)C)CC1 (stereo unspecified)
inactive: Potency [1] | outcome [2] | outcome [3] | outcome [4] | outcome [5] | outcome [6]

Cc1cc(O)c(Cl)cc1C
inactive: Potency [1] | outcome [2] | outcome [3] | outcome [4] | outcome [5] | outcome [6]

CN(C)CCCN(C)C
inactive: activation [1] -10.3% [at 8.39 µM] | activity change, negative = cytotoxicity [2] 11.5% [at 6.97 µM] | activation (H2AX phosphorylation) [3] 0.536% [at 14 µM] | activation [4] -0.634% [at 7.01 µM] | activity change, negative = cytotoxicity [5] 0.19% [at 14 µM] | activity change, negative = cytotoxicity [6] 0.293% [at 6.97 µM]
